# Source: PubChem BioAssay
# Activity calls are given as the source filed them. No stated cut-off is given here; in the data, active means inhibition above about 31%; inactive means the rest.
# Assay: MRP1 drug-resistance reversers in H69AR cells – cell-based, doxorubicin co-treatment, pilot screen (AID 601)
# Details: H69AR cells, CellTiter-Glo, 72 h; compound alone cytotoxicity; at 10 µM
row,SMILES,viability
1,Cc1ccc(-c2nc(N)n(C(=O)c3cccnc3)n2)cc1,105%
2,COc1ccccc1N1CCN(C(=O)c2ccc3nc(-c4ccco4)c(-c4ccco4)nc3c2)CC1,69.6%
3,Cc1ccc(OCC(=O)N2CCN(C(=O)CCC3CCCC3)CC2)cc1,86.6%
4,O=c1c2[nH]c3cccc(Cl)c3c2ncn1CCN1CCCCC1,92.6%
5,O=C(CS(=O)(=O)c1cn(Cc2ccc(Cl)cc2)c2ccccc12)N1CCOCC1,97%
6,CCCC(=O)Nc1ccc(NC(=O)c2ccccc2OC)cn1,92.9%
7,CC(C)CCNC(=O)C(c1ccco1)N(CC1CCCO1)C(=O)Cn1nnc2ccccc21 (stereo not given),94.4%
8,Cn1cnnc1Sc1nc2c(c(=O)n(C)c(=O)n2C)n1C,102%
9,CC(CCc1ccccc1)NC(=O)c1ccc(Br)o1 (stereo not given),93.5%
10,O=C1CC(c2ccsc2)c2cc3c(cc2N1)OCCO3 (stereo not given),26.9%
11,Nc1nonc1-n1nnc(C(=O)c2ccccc2)c1-c1ccccc1,99.4%
12,C#CC1(O)CC(C)N(C)C(C)C1 (stereo not given),91.9%
13,Cc1ccc(S(=O)(=O)CCC(=O)Nc2ccc3c(c2)OCO3)cc1,81.3%
14,Cc1ccc(C)c2[nH]c(=O)c(CCNC(=O)c3ccc(Br)o3)cc12,89.3%
15,O=c1c2ccccc2nc(SCc2cn3ccsc3n2)n1-c1ccc(F)cc1,102%
16,Cn1c(SCC(=O)c2ccc(-c3ccccc3)cc2)nnc1-c1ccco1,88.1%
17,O=C(NCCSCc1ccco1)Nc1cccc(Cl)c1,86.3%
18,Cn1nnc2c(sc3nc(N4CCOCC4)c4c(c32)CCCC4)c1=O,81.6%
19,CCOc1cc(NC(=O)c2ccco2)c(OCC)cc1NC(=O)COc1ccccc1C,7.87%
20,CCOc1ccc(OCC)c2sc(C)nc12,99.5%

row,SMILES,viability
1,COC(=O)c1[nH]c2ccccc2c1NS(=O)(=O)c1ccc(OC)cc1OC,84%
2,CC(NC(=O)c1ccco1)c1ccc2c(c1)OCCO2 (stereo not given),96.3%
3,CCC(C)NC(=O)CSC1=Nc2ccccc2C2=NC(CC(=O)NCc3ccccc3)C(=O)N12 (stereo not given),107%
4,Cc1nnc(N(C)C(=O)c2cccnc2)s1,88.7%
5,COc1ccc(N2C(=O)C3CCCN3C2c2ccc(F)cc2)cc1Cl (stereo not given),87.4%
6,CCCn1c(SCC(=O)Nc2nnc(-c3ccccc3)s2)nnc1-c1ccccn1,102%
7,CN(C1CCCCC1)S(=O)(=O)c1ccc(S(=O)(=O)N2CCCC2)cc1,78.5%
8,O=C(CN1CCN(C2CCCCC2)CC1)Nc1ccccc1-c1ccccc1,84.7%
9,COc1cccc(-n2nnc3c(=O)n(Cc4cccc(F)c4)cnc32)c1,99.9%
10,Cc1ccc(-n2c(SCC3CCCCO3)nnc2-c2ccco2)cc1 (stereo not given),91.4%
11,Cc1ccc(-n2nnnc2SCC(=O)N2CCc3ccccc3C2)cc1,82.1%
12,CCOC(=O)c1cccc(NC(=O)C2CCN(S(=O)(=O)c3cccs3)CC2)c1,65%
13,CCn1c(CSc2ncccn2)nnc1SCC(=O)N1c2ccccc2CC1C (stereo not given),96.3%
14,Cc1cc(C(=O)Nc2sc3c(c2C#N)CCCCC3)cs1,77.1%
15,CCN(CC)c1ccc2c(C)c(-c3ccc(N)cc3)c(=O)oc2c1,61.8%
16,N#CC(C(=O)Nc1ccc(Cl)c(Cl)c1)=C1Nc2ccccc2N1,13.5%
17,CCn1nnnc1SCC(=O)N1CCOCC1,97.6%
18,CCN(CC(=O)NCc1cccs1)C(=O)c1cc(S(=O)(=O)N2CCOCC2)ccc1C,87.7%
19,O=C(Nc1ccc2c(c1)OCO2)c1ccc(Br)c(S(=O)(=O)N2CCCC2)c1,94%
20,COc1ccc(CNS(=O)(=O)c2ccc3oc(C(=O)O)c(C)c3c2)cc1,92.2%

# Assay: yeast transport mutant growth inhibition pilot in 384-well plates, post-Golgi transport modulator project (AID 636)
# Details: absorbance 615 nm, about 18 h, stronger effect = higher value
row,SMILES,inhibition
1,Cc1ccc(-c2nc(N)n(C(=O)c3cccnc3)n2)cc1,-3.08% (inactive)
2,COc1ccccc1N1CCN(C(=O)c2ccc3nc(-c4ccco4)c(-c4ccco4)nc3c2)CC1,-4.67% (inactive)
3,Cc1ccc(OCC(=O)N2CCN(C(=O)CCC3CCCC3)CC2)cc1,-6.89% (inactive)
4,O=c1c2[nH]c3cccc(Cl)c3c2ncn1CCN1CCCCC1,-4.13% (inactive)
5,O=C(CS(=O)(=O)c1cn(Cc2ccc(Cl)cc2)c2ccccc12)N1CCOCC1,-1.87% (inactive)
6,CCCC(=O)Nc1ccc(NC(=O)c2ccccc2OC)cn1,-1.17% (inactive)
7,CC(C)CCNC(=O)C(c1ccco1)N(CC1CCCO1)C(=O)Cn1nnc2ccccc21 (stereo not given),-0.67% (inactive)
8,Cn1cnnc1Sc1nc2c(c(=O)n(C)c(=O)n2C)n1C,-0.79% (inactive)
9,CC(CCc1ccccc1)NC(=O)c1ccc(Br)o1 (stereo not given),-4.93% (inactive)
10,O=C1CC(c2ccsc2)c2cc3c(cc2N1)OCCO3 (stereo not given),-2.93% (inactive)
11,Nc1nonc1-n1nnc(C(=O)c2ccccc2)c1-c1ccccc1,-6.58% (inactive)
12,C#CC1(O)CC(C)N(C)C(C)C1 (stereo not given),-4.55% (inactive)
13,Cc1ccc(S(=O)(=O)CCC(=O)Nc2ccc3c(c2)OCO3)cc1,0.95% (inactive)
14,Cc1ccc(C)c2[nH]c(=O)c(CCNC(=O)c3ccc(Br)o3)cc12,-7.81% (inactive)
15,O=c1c2ccccc2nc(SCc2cn3ccsc3n2)n1-c1ccc(F)cc1,-6.44% (inactive)
16,Cn1c(SCC(=O)c2ccc(-c3ccccc3)cc2)nnc1-c1ccco1,-5.6% (inactive)
17,O=C(NCCSCc1ccco1)Nc1cccc(Cl)c1,-5.33% (inactive)
18,Cn1nnc2c(sc3nc(N4CCOCC4)c4c(c32)CCCC4)c1=O,-0.53% (inactive)
19,CCOc1cc(NC(=O)c2ccco2)c(OCC)cc1NC(=O)COc1ccccc1C,-5.6% (inactive)
20,CCOc1ccc(OCC)c2sc(C)nc12,0.79% (inactive)

row,SMILES,inhibition
1,COC(=O)c1[nH]c2ccccc2c1NS(=O)(=O)c1ccc(OC)cc1OC,-5.26% (inactive)
2,CC(NC(=O)c1ccco1)c1ccc2c(c1)OCCO2 (stereo not given),-5.73% (inactive)
3,CCC(C)NC(=O)CSC1=Nc2ccccc2C2=NC(CC(=O)NCc3ccccc3)C(=O)N12 (stereo not given),-3.03% (inactive)
4,Cc1nnc(N(C)C(=O)c2cccnc2)s1,0.96% (inactive)
5,COc1ccc(N2C(=O)C3CCCN3C2c2ccc(F)cc2)cc1Cl (stereo not given),0.39% (inactive)
6,CCCn1c(SCC(=O)Nc2nnc(-c3ccccc3)s2)nnc1-c1ccccn1,-2.7% (inactive)
7,CN(C1CCCCC1)S(=O)(=O)c1ccc(S(=O)(=O)N2CCCC2)cc1,-0.13% (inactive)
8,O=C(CN1CCN(C2CCCCC2)CC1)Nc1ccccc1-c1ccccc1,-3.24% (inactive)
9,COc1cccc(-n2nnc3c(=O)n(Cc4cccc(F)c4)cnc32)c1,-2.7% (inactive)
10,Cc1ccc(-n2c(SCC3CCCCO3)nnc2-c2ccco2)cc1 (stereo not given),0% (inactive)
11,Cc1ccc(-n2nnnc2SCC(=O)N2CCc3ccccc3C2)cc1,-2.5% (inactive)
12,CCOC(=O)c1cccc(NC(=O)C2CCN(S(=O)(=O)c3cccs3)CC2)c1,-5.58% (inactive)
13,CCn1c(CSc2ncccn2)nnc1SCC(=O)N1c2ccccc2CC1C (stereo not given),-5.73% (inactive)
14,Cc1cc(C(=O)Nc2sc3c(c2C#N)CCCCC3)cs1,-3.47% (inactive)
15,CCN(CC)c1ccc2c(C)c(-c3ccc(N)cc3)c(=O)oc2c1,-7.33% (inactive)
16,N#CC(C(=O)Nc1ccc(Cl)c(Cl)c1)=C1Nc2ccccc2N1,-0.66% (inactive)
17,CCn1nnnc1SCC(=O)N1CCOCC1,-4.53% (inactive)
18,CCN(CC(=O)NCc1cccs1)C(=O)c1cc(S(=O)(=O)N2CCOCC2)ccc1C,-4.03% (inactive)
19,O=C(Nc1ccc2c(c1)OCO2)c1ccc(Br)c(S(=O)(=O)N2CCCC2)c1,-1.32% (inactive)
20,COc1ccc(CNS(=O)(=O)c2ccc3oc(C(=O)O)c(C)c3c2)cc1,-3.64% (inactive)
